“And” between values parts separate entries of the source, which are not always exact repeats. Equal entries are not always repeated. Inconclusive results are not listed. Where a call stands in place of a potency, no number is given. The source made the active and inactive calls. The call rests on the fitted dose curve; in most records, active means well fitted inhibition curve with a large enough effect; inconclusive means small, poorly fitted or top-dose-only effect; inactive means flat fitted curve, though single readings scatter.
Test: Secondary Assay for lipid storage modulators: Cytotoxcity for probe SAR
Details: Drosophila S3 cells viability, CellTiter-Glo luminescence, 24 h, with oleic acid added (1 µL, 400 µM); series mostly up to 46.1 µM
Source text: NIH Molecular Libraries Probe Production Centers Network [MLPCN] NIH Chemical Genomics Center [NCGC] MLPCN Grant: 1 R03 MH085686-01 Assay Submitter (PI): Beller, Mathias; Max-Planck-Institut fur Biophysikalische Chemie, Germany. NCGC Assay Overview: Storing lipids as a reservoir for energy or the anabolism of elementary metabolites is a common feature of probably all cells and is conserved from bacteria to humans. The universal cellular lipid storage organelle is the so-called lipid storage droplet (LD). Although ubiquitous, LDs share a simple structure composed of a hydrophobic core that harbors the storage lipids, which is shielded by a droplet-specific phospholipid monolayer to which proteins are attached. The current model of LD biogenesis involves an incorporation of the lipid core into the membrane leaflets of the endoplasmic reticulum (ER) followed by a subsequent budding-like maturation of a LD, which ultimately pinches off. Once released, LD volume can increase by localized lipogenesis or fusion of existing droplet. Storage lipids are re-mobilized enzymatically by lipase activity. Lipase regulation in the adipocyte is heavily studied and involves multiple components including catecholamine signaling, the LD-associated proteins Perilipin and comparative gene identification (CGI-58) and at least two lipases named hormone sensitive lipase (HSL) and adipocyte triglyceride lipase (ATGL). LD regulation outside of the adipocyte is poorly understood and only few components are known. However, there is an urgent need to learn more about ectopic fat depots as mislocalized storage of lipids, for example in the liver or muscle, is an eminent health problem associated with insulin resistance or the metabolic syndrome. We developed a laser-scanning cytometer assay to enable 1,536-well screening and combined the results of the small molecules screen with an RNAi database based on lipid storage. The compound was tested here for cytotoxcity using CellTiter-Glo.
Assay Protocol Summary: Cytotoxcity assay was performed with embryonic Drosophila S3 cells (Bloomington Drosophila Genomics Resource Center [DGRC]). We dispensed 4 uL of cells at 1.25 x 10^6 cells/mL into Greiner solid white 1,536-well plates with a bottle-valve solenoid-based dispenser (Aurora) to obtain 5,000 cells/well. A total of 23 nL of compound solution of different concentrations were transferred to the assay plates using a Kalypsys pin tool equipped with a 1,536-pin array containing 10-nL slotted pins (FP1S10, 0.457-mm diameter, 50.8 mm long; V&P Scientific). One microliter of oleic acid (400 uM) was added, and the plate was lidded with stainless steel rubber gasket lined lids containing pinholes. After 24 hrs of incubation at 24 degrees Celsius and 95% humidity, 4 uL of CellTiter-Glo (Promega) was added to the wells. Luminescence was detected on the Perkin Elmer ViewLux.
In the case of `COc1ccc(Cl)cc1NC(=S)N1CCN(c2cccc(Cl)c2)CC1`, the Potency is reported as “inactive”.
For `O=C(NC1CCCc2c1cnn2-c1ccc(F)cc1F)c1ccccn1` (stereo not given), the Potency was 9.96 µM (active) and 8.88 µM (active).
In the case of `Cc1csc(NC(=O)CSc2ncc(-c3ccccc3)n2Cc2ccco2)n1`, the Potency is reported as “inactive”.
In the case of `COc1ccc(CCNC(=O)c2cc3sccc3n2Cc2ccccc2)cc1OC`, the Potency is reported as “inactive”.
For `COc1ccc(Cl)cc1NC(=S)N1CCN(c2ccccc2)CC1`, the Potency was “inactive”.
With `O=C(NC1CCCc2c1cnn2-c1ccc(F)cc1F)c1ccccc1` (stereo not given) the Potency was 5.6 µM (active).
For `CCOC(=O)C1CCN(C(C)C(=O)NC(=O)NC2CCCCC2)CC1` (stereo not given), the Potency was “inactive”.
For `CCOC(=O)C1CCN(C(=O)C2(NC(=O)Nc3ccccc3Cl)CC2)CC1`, the Potency was “inactive”.
In the case of `CCOC(=O)C1CCN(C(=O)C2(NC(=O)Nc3ccccc3Cl)CCC2)CC1`, the Potency is reported as “inactive”.
For `CCn1c(C(=O)NCCc2ccc(OC)c(OC)c2)cc2sccc21`, the Potency was “inactive”.
With `O=C(Cc1cccs1)Nc1nc(-c2ccncc2)cs1` the Potency was “inactive”.
With `CCn1c(C(=O)NCCc2ccc(OC)c(OC)c2)cc2sc(Cl)cc21` the Potency was “inactive”.
For `CCOc1ccc(NC(=O)NC2(C(=O)N3CCCCC3)CCCCC2)cc1`, the Potency was “inactive”.
For `O=C(NC1CCCc2c1cnn2-c1cc(F)cc(F)c1)c1cccc2nccnc12` (stereo not given), the Potency was “inactive”.
For `CC(=O)NCc1ccc(-c2csc(NC(=O)Cc3cccs3)n2)cc1`, the Potency was “inactive”.
For `Cc1cn(-c2cc(NC(=O)c3ccc(C)c(Nc4nccc(-c5cccnc5)n4)c3)cc(C(F)(F)F)c2)cn1`, the Potency was “inactive”.
With `CCc1sc(NC(=O)Cc2cccs2)nc1-c1ccccc1` the Potency was “inactive”.
With `CCn1c(-c2ccc(C)cc2)cnc1SCC(=O)Nc1nc(C)cs1` the Potency was “inactive”.
For `O=C(Nc1cccc2nn(-c3ccc(F)cc3)cc12)c1ccccn1`, the Potency was 12.5 µM (active).
In the case of `COc1ccc(Cl)cc1NC(=O)N1CCN(c2ccccn2)CC1`, the Potency is reported as “inactive”.
For `Cc1ccc(CC(=O)Nc2nc(-c3cccs3)cs2)cc1`, the Potency was “inactive”.
For `Cc1sc(NC(=O)Cc2cccs2)nc1-c1ccccc1`, the Potency was “inactive”.
For `O=C(NC1CCCc2c1cnn2-c1ccc(F)cc1F)c1cccs1` (stereo not given), the Potency was 8.88 µM (active).
With `CCOc1ccc(CCNC(=O)CN(C)C)cc1OCC` the Potency was “inactive”.
With `O=C(Cc1cccs1)Nc1nc(-c2ccc(F)cc2)cs1` the Potency was “inactive”.
For `CCOc1ccc(CCNC(=O)C2COc3ccccc3O2)cc1OCC` (stereo not given), the Potency was “inactive”.
With `COc1nc(-c2ccc3c(c2)OCO3)n(-c2ccc(NC(=O)CSc3ccccc3)cc2)n1` the Potency was “inactive”.
With `CCOC(=O)C1CCN(C(=O)CNC(=O)Nc2ccccc2Cl)CC1` the Potency was “inactive”.
For `O=C(O)CCc1ccc(NCc2cccc(Oc3ccccc3)c2)cc1`, the Potency was “inactive”.
For `O=C(NCCc1ccc2c(c1)OCO2)c1cc2sccc2n1Cc1ccccc1`, the Potency was “inactive”.
In the case of `CCOc1ccc(CCNC(=O)c2cc3ccccc3n2C)cc1OCC`, the Potency is reported as “inactive”.
In the case of `Cc1ccc(-c2cnc(SCC(=O)Nc3nc(C)cs3)n2Cc2ccco2)cc1`, the Potency is reported as “inactive”.
For `O=C(NC1CCCc2c1cnn2-c1ccc(F)cc1F)C1CCCCC1` (stereo not given), the Potency was 0.791 µM (active).
For `O=C(c1cc2sccc2n1Cc1ccccc1)N(CCc1ccc(O)c(O)c1)Cc1ccccc1`, the Potency was “inactive”.
With `CCOc1ccc(CCNC(=O)c2cc3sccc3n2Cc2ccc(-n3cncn3)cc2)cc1OCC` the Potency was “inactive”.
With `O=C(CSc1nnc(NCc2ccccc2)s1)Nc1nc(-c2ccc(F)c(F)c2)cs1` the Potency was “inactive”.
With `O=C(CSc1nnc(NCc2ccccc2)s1)Nc1nc(-c2cccc(Br)c2)cs1` the Potency was “inactive”.
In the case of `CC(C)(C)OC(=O)NC1CCCc2c1cnn2-c1ccc(F)cc1F` (stereo not given), the Potency is reported as 9.96 µM (active).
In the case of `O=C(NC1CCCc2c1cnn2-c1ccc(F)cc1F)c1ccc(C(=O)c2ccccc2)cc1` (stereo not given), the Potency is reported as 11.2 µM (active).
In the case of `O=C(Cc1cccs1)Nc1nc(-c2ccc3c(c2)CCC3)cs1`, the Potency is reported as “inactive”.
